# Laboratory results from PubChem BioAssay AID1851 (National Center for Advancing Translational Sciences (NCATS), 2009).
# Values joined by “and” are separate entries in the source; they are usually repeats but may differ in a detail not shown here. Equal entries are not always repeated. The whole screen tested about 16,000 compounds, of which about 5,100 (32%) were called active. Inconclusive results (about 25%) are left out. The call rests on the fitted dose curve; in most records, active means well fitted curve in the direction sought with a large enough effect; inconclusive means small, poorly fitted or top-dose-only effect, or effect the other way; inactive means no such curve, though single readings can be large or run the other way. This is one part of the list.
# Target: Cytochrome P450 3A4 (Homo sapiens) (UniProt P08684)
# Test: Cytochrome panel assay with activity outcomes
# Details: recombinant CYP, pro-luciferin dealkylation, luminescence, p450-cyp3a4; series mostly up to 57.1 µM
# On the % scale 0 is the no-effect control and ±100 the full control effect.
# Cytochrome P450 3A4 (Homo sapiens), sequence (P08684 whole entry, looked up): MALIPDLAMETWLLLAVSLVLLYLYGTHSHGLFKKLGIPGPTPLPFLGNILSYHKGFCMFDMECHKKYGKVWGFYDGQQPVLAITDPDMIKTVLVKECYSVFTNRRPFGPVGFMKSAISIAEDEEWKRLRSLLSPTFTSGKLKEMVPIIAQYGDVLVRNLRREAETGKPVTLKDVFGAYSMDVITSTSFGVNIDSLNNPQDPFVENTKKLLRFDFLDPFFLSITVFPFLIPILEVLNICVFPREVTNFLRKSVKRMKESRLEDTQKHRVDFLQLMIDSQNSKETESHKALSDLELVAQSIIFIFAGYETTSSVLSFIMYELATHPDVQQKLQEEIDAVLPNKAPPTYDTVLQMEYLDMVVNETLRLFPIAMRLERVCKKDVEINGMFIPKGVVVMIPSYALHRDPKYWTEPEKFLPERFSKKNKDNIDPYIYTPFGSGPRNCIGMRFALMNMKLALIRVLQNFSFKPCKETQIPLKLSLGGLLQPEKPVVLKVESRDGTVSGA
Compound,AC50,"activity, negative = inhibition"
CCOC(=O)N/N=C\c1ccc([N+](=O)[O-])o1,,-11.7% [at 2.29 µM] (inactive)
NC/C=C\C(=O)O,inactive,
CCN(CC)CC[n+]1ccc2c(C)c3[nH]c4ccccc4c3c(C)c2c1,,-16.9% [at 11.4 µM] (inactive)
CN(C)S(=O)(=O)Nc1ccccn1,,-8.58% [at 11.4 µM] (inactive)
Cc1ccc[n+](CC(=O)c2cc3ccccc3oc2=O)c1,,-4.17% [at 2.29 µM] (inactive)
O=c1[nH][nH]cc1C=Nc1ccccc1O,,-5.56% [at 11.4 µM] (inactive)
CC(C)(Oc1ccc([C@@H]2CC2(Cl)Cl)cc1)C(=O)O,inactive,
CCOC(=O)c1c(NC(=O)CSc2nnnn2C)sc(C)c1C,14.1 µM (active),
COc1ccc(CCNC(=O)Cn2cnc3c2c(=O)n(C)c(=O)n3C)cc1OC,15.8 µM (active),
CCn1c(CC(=O)Nc2ccc(C)cc2)nnc1SCC(=O)Nc1nc(C)cs1,7.94 µM (active),
C/C(CCN1CCCCc2nc(C)c(C)cc21)=N\O[C@@H](C)c1cn([C@H](CO)Cc2ccccc2)nn1,3.98 µM (active) and 5.01 µM (active),
Cc1cc(NC(=O)C2=C(O)c3ccccc3S(=O)(=O)N2C)no1,,-4.95% [at 25.6 µM] (inactive)
Nc1ccc(-c2sc(N)nc2-c2ccccc2)cc1,10 µM (active),
Cc1c(C#N)c(=O)oc2ccc3ccccc3c12,3.55 µM (active),
Cn1nnnc1SCc1ccc(C(=O)Nc2ccc(Br)cc2)cc1,inactive,
COC(=O)c1sccc1NC(=O)c1cc(-c2ccc(C)cc2)nc2ccccc12,inactive,
COCCCNC(=O)CN(c1ccc(OC)cc1)S(=O)(=O)c1ccc(NC(C)=O)cc1,12.6 µM (active),
COc1ccc(-n2nc3cc(C)c(NC(=S)NC(=O)c4ccccc4C)cc3n2)cc1,,-17.3% [at 11.4 µM] (inactive)
COc1cc2c(cc1OC)-c1cc3ccc(OC)c(OC)c3c[n+]1CC2,,-16.2% [at 25.6 µM] (inactive)
COc1ccc(/C=N/NC(=O)c2cccc([N+](=O)[O-])c2)cc1OS(=O)(=O)c1ccc(C)cc1,,-20.3% [at 2.29 µM] (inactive)
Cc1ccc(-c2cccc(OC(=O)c3ccccc3F)c2)cc1,inactive,
CC1(C)N=C(N)N=C(N)N1c1cccc(OCc2cccc([N+](=O)[O-])c2)c1,,-3.23% [at 11.4 µM] (inactive)
Clc1ccc2c(NCCNc3ccnc4cc(Cl)ccc34)ccnc2c1,,4.32% [at 11.4 µM] (inactive)
COc1ccc(/C=N/NC(=O)c2cc(-c3ccc(C)cc3C)nc3ccccc23)cc1COC(C)=O,,14.1% [at 0.457 µM] (inactive)
O=C(O)/C=C\C(=O)Nc1ccccn1,,-10.9% [at 11.4 µM] (inactive)
O=C1C2=CC[C@@H]3C(=O)N(c4ccc(F)cc4F)C(=O)[C@H]3[C@H]2[C@H](O)[C@H]2O[C@H]12,,-21.3% [at 11.4 µM] (inactive)
C1CCC(N=C(NC23CC4CC(CC(C4)C2)C3)N2CCOCC2)CC1,inactive,

Compound,AC50,"activity, negative = inhibition"
CC(C)CN1CCC2(CC1)CCN(C(=O)c1csnn1)CC2,inactive,
CCC(Sc1nc2n[nH]c(C)c2c(=N)n1-c1cccc(Cl)c1)C(=O)NCCOC (stereo not given),2.82 µM (active),
C[C@@H](C(=O)Nc1ccc2ccccc2c1)[C@H]1C[C@]1(C)[C@H](NC(=O)Oc1ccc(F)cc1)c1ccccc1,0.794 µM (active),
COC(=O)C[C@@H]1O[C@H]1[C@H](C)[C@@H](OC)C(C)C,3.98 µM (active),
CC(C)OC(=O)CSc1nc(-c2ccc(F)cc2)nc2ccc(F)cc12,inactive,
Cc1nnc(NC(=O)CCC(=O)NCc2cccs2)s1,inactive,
Cc1cnc(CNc2ncncc2-c2cccc(NS(C)(=O)=O)c2)cn1,3.16 µM (active),
CCn1c(C)c(/C=N/Nc2nc3ccccc3s2)c2ccccc21,8.91 µM (active),
O=C(O)c1ccc(Nc2ccnc3cc(Cl)ccc23)cc1O,,-7.77% [at 11.4 µM] (inactive)
COc1ccc(CNC(=O)c2csc(Cc3ccc(OC)cc3)n2)cc1,3.16 µM (active),
CC1(C)SC(=S)N(Cc2ccc3c(c2)OCO3)C1N(O)C(=O)NC1CCCCC1 (stereo not given),1.12 µM (active),
COc1ccc(NC(=O)N2CCCC3(CCN(C(=O)c4ccc(OC)cc4)CC3)C2)cc1,12.6 µM (active),
COC(=O)N1CCC2(CCN(C(=O)Nc3cccc(F)c3)CC2)CC1,inactive,
O=C(COc1ccccc1)Nc1cc(C(F)(F)F)ccc1N1CCCC1,3.98 µM (active),
CCOC(=O)c1cnn(-c2nc(-c3cccc(F)c3)cs2)c1C(F)(F)F,inactive,
COC(=O)[C@H](C)NC(=O)[C@@H](C)CO,,-19.6% [at 11.4 µM] (inactive)
COc1cccc(CNCCNC(=O)c2nonc2N)c1,inactive,
COc1ccc(/C(C)=N/NC(=O)c2ccc(CSc3cccc4cccnc34)cc2)cc1OC,3.16 µM (active),
Cc1cccc(C(CC(=O)N2CCCC2)c2ccccc2)c1O (stereo not given),2.51 µM (active),
Clc1cnccn1,inactive,
COC(=O)Cn1c(=O)c2c(nc(Br)n2Cc2ccccc2Cl)n(C)c1=O,,-4.19% [at 2.29 µM] (inactive)
CC(=O)NCCNc1nc(-c2ccccc2C)nc2ccccc12,5.01 µM (active),
COc1ccc(-n2c(=O)c(-c3ccc(Cl)cc3)nc3cnc(N4CCOCC4)nc32)cc1,inactive,
Cc1cccc(C(=O)NNC(=O)C2CCCO2)c1 (stereo not given),inactive,
CCOc1nc(NC(C)C)nc(NC(C)C)n1,inactive,
Cc1cnc(CNc2ncncc2-c2ccc3c(c2)OCO3)cn1,1.58 µM (active),
CCS(=O)(=O)N1CCC(C(=O)NCCCN2CCCC2)CC1,inactive,

Compound,AC50,"activity, negative = inhibition"
CC(=O)OC[C@@H]1O[C@H](C/C=N\OC[C@@H](O)COCc2ccco2)C=C[C@@H]1OC(C)=O,,-26.2% [at 11.4 µM] (inactive)
O=C1OCCC1Sc1nnnn1-c1ccccc1 (stereo not given),inactive,
COc1ccc(-c2[nH]c(-c3ccc(C(=O)O)cc3)nc2-c2ccccc2)cc1,inactive,
O=C(Nc1ccc(-n2nncc2-c2ccco2)cc1)c1cc2ccccc2oc1=O,4.47 µM (active),
Oc1cc(O)c2c(c1)O[C@H](c1ccc(O)c(O)c1)[C@H](O)C2,inactive,
O=C1c2ccccc2-c2ccc(N(Cc3ccc(Br)cc3)Cc3ccc(Br)cc3)cc21,,3.02% [at 11.4 µM] (inactive)
O=C(c1ccc(F)cc1)C1CCN(C(=S)Nc2ccccc2)CC1,10 µM (active),
CCOc1ccc(NC(=S)NC(=O)/C=C/c2ccc(OC)c(OC)c2)c([N+](=O)[O-])c1,inactive,
CCOC(=O)c1c(NC(=O)CSc2nnc(C)s2)sc2c1CCCCC2,,-23.9% [at 2.29 µM] (inactive)
COCCn1c(=O)c(C)nc2cnc(Oc3ccc(OC)cc3)nc21,15.8 µM (active),
COc1ccc(NC(=O)CCOc2ccccc2)cc1,15.8 µM (active),
O=C(O)[C@H]1[C@H](C(=O)O)[C@H](C(=O)O)C[C@@H]1C(=O)O,,-3.42% [at 11.4 µM] (inactive)
CC(C)(N)C(=O)N[C@@H]1C(=O)N2[C@@H]1SC(C)(C)[C@H]2C(=O)O,,-5.57% [at 11.4 µM] (inactive)
C/C(=N/O)c1ccc2cc(Br)c3ccccc3c2c1,,-23.8% [at 11.4 µM] (inactive)
COc1ccc(OC)c2c(=S)c3ccccc3[nH]c12,7.94 µM (active),
Cc1ccc(S(=O)(=O)CCc2nnc(NC(=O)COc3cccc(C)c3)s2)cc1,2.82 µM (active),
COc1ccc(OC)c(C2C(C(=O)Nc3nc4ccccc4s3)=C(C)NC3=C2C(=O)CCC3)c1 (stereo not given),2.24 µM (active),
Cc1ccc(N=Nc2c(N)n(-c3ccccc3)[nH]c2=O)cc1,11.2 µM (active),
COCC(=O)N1CCC2(CC1)CN(C(=O)Nc1cccc(F)c1)C2,inactive,
CC[N+](C)(CC)CCOC(=O)C1c2ccccc2Oc2ccccc21,inactive,
O=C(Nc1ccccc1)N1CC2(CCN(C(=O)c3cc(C(F)(F)F)cc(C(F)(F)F)c3)CC2)C1,inactive,
COc1cc2c(c(O)c1OC)C(=O)C(OC)CCC2 (stereo not given),inactive,
Cn1c2c(c(=O)n(C)c1=O)CN(CCN1CCNCC1)CN2,inactive,
Cc1cc(=O)oc2cc(O)c(CN(C)CC(=O)O)cc12,,-2.73% [at 11.4 µM] (inactive)
O=C1C2Sc3[nH]c(=O)sc3C(c3ccccc3)C2C(=O)N1c1ccc(Cl)cc1 (stereo not given),12.6 µM (active),
FC(F)(F)c1ccccc1-c1ccc2ncnc(NCc3cccs3)c2c1,5.01 µM (active),
